Our source for the Potency and outcome values is PubChem BioAssay (Tox21).

Each structure is given as a SMILES string. Unmarked numbers belong to inactive results. Results filed as inconclusive are left out. Activity calls are given as the source filed them. Unless noted, calls follow the shape of the dose curve; as a rule, active = well fitted curve in the direction sought with a large enough effect in the repeat runs; inconclusive = weak or mixed curves; inactive = no such curve, though single readings can be large; an effect the other way counts as inactive or inconclusive.

Experiment [1] in a line: qHTS assay to identify small molecule HDAC inhibitors (AID 1259364). Also: nearly all actives have a fitted effect of over 45% in size. Also: potency is read from the fitted curve at half-maximal effect. The method, boiled down: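 Luminescence read after 30 min room-temperature HDAC-Glo incubation measures cellular class I/II HDAC activity. Compounds were applied for 2 hr at 37 C to HCT-116 wild-type cells seeded the day before.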
Experiment [2] can be described thus: qHTS assay to identify small molecule HDAC inhibitors - cell viability counter screen (AID 1259365). Also: series mostly up to about 92 µM; nearly all actives have a fitted effect of over 50% in size. The method, boiled down: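 Viability readout: CellTiter-Glo luminescence. Wild-type HCT-116 cells, 2hr compound treatment following overnight attachment at 37 C.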
Experiment [3] in a line: qHTS assay to identify small molecule antagonists of the sonic hedgehog signaling (Shh) pathway - cell viability counter screen (AID 1259367). Also: nearly all actives have a fitted effect of over 55% in size. Also: potency is read from the fitted curve at half-maximal effect. The method, boiled down:
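Conditioned medium drove Shh signaling in 3T3 Gli1-Luc cells exposed to compounds at 37C and 5% CO2. Viability was determined from CellTiter-Fluor fluorescence, with reagent incubated 1 hr after 23 hr of treatment.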

Experiment [4] in a line: qHTS assay to identify small molecule agonists of the sonic hedgehog signaling (Shh) pathway (AID 1259368; calls by dose curve;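 also: NIH/3T3-derived 3T3Gli1-Luc cells carrying a stable Gli1-driven firefly luciferase reporter; series mostly up to about 92 µM; nearly all actives have a fitted effect of over 15% in size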). The method, boiled down:
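Luminescence was read after 30 min at room temperature with luciferase reagent. Before that, 3T3Gli1-Luc cells (NIH/3T3 clone, stable Gli1-Luc reporter; 2,000/well) were exposed to compounds for 24 hr at 37C, 5% CO2, compounds being added 4 hr post-plating.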

Experiment [5] has as its target Estrogen receptor beta (Homo sapiens) (UniProt Q92731). Briefly: qHTS assay to identify small molecule agonists of the estrogen receptor beta (ER-beta) signaling pathway (AID 1259377; active = well fitted activation curve with a large enough effect in the signal ratio in the repeat runs, not every such curve was filed as active; the % refers to the signal ratio; also: potency is read from the fitted curve at half-maximal effect). The essentials: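 A UAS-controlled beta-lactamase reporter in ER-beta-UAS-bla HEK293T cells reports receptor activation. Compounds act for 16 hr at 37C in 2% charcoal-stripped serum, and a FRET substrate is read by fluorescence after 2 hours.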

Experiment [6] in a line: qHTS assay to identify small molecule agonists of the estrogen receptor beta (ER-beta) signaling pathway - cell viability counter screen (AID 1259380). Also: nearly all actives have a fitted effect of over 30% in size. The essentials:
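Cell viability counter screen: CellTiter-Glo luminescence (30 min, room temperature) measured in the same wells as the beta-lactamase readout, after 16 hr compound exposure at 37C of ER-beta-bla HEK293T cells in 2% charcoal-stripped FBS medium.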

Experiment [7] can be described thus: qHTS assay to identify small molecule agonists of the androgen receptor (AR) signaling pathway in the presence of an antagonist - cell viability counter screen (AID 1259379). Also: nearly all actives have a fitted effect of over 25% in size. Also: potency is read from the fitted curve at half-maximal effect. The essentials: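 Cytotoxicity counter-screen run in the same wells as the nilutamide-challenged (3.0 µM final) AR agonist assay in MDA-kb2 cells. Compounds tested at 15 concentrations for 16 h, 37 °C without CO2; CellTiter-Fluor fluorescence read.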

Experiment [8] can be described thus: qHTS assay to identify small molecule agonists of the sonic hedgehog signaling (Shh) pathway - cell viability counter screen (AID 1259366). Also: nearly all actives have a fitted effect of over 50% in size. The essentials: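 Viability measured fluorometrically (CellTiter-Fluor, 1hr, 37C) in 3T3 Gli1-Luc reporter cells after 23hr compound exposure within a 24hr incubation at 37C/5% CO2.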
A short description of experiment [9]: qHTS assay to identify small molecule antagonists of the sonic hedgehog signaling (Shh) pathway (AID 1259369; calls by dose curve; also: nearly all actives have a fitted effect of over 45% in size). The essentials:
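Antagonist mode: compound added to 3T3 Gli1-Luc cells followed by conditioned-medium stimulation, 24 h at 37 C, 5% CO2. Inhibition taken as loss of Gli1-driven luciferase luminescence.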

The target of experiment [10] is Estrogen receptor beta (Homo sapiens) (UniProt Q92731). Briefly: qHTS assay to identify small molecule antagonists of the estrogen receptor beta (ER-beta) signaling pathway (AID 1259378; active = well fitted inhibition curve with a large enough effect in the signal ratio in the repeat runs, not every such curve was filed as active; the % refers to the signal ratio). The essentials:
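ER-beta-UAS-bla HEK293T (GripTite) cells in 2% charcoal-stripped FBS medium were preincubated 6 hr at 37C, dosed with compound, then stimulated with 1 nM E2 (final) for 16 hr; beta-lactamase reporter read by B/G FRET fluorescence after 2 hr substrate loading.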

Sequence of Estrogen receptor beta (Homo sapiens) (Q92731 whole entry, looked up): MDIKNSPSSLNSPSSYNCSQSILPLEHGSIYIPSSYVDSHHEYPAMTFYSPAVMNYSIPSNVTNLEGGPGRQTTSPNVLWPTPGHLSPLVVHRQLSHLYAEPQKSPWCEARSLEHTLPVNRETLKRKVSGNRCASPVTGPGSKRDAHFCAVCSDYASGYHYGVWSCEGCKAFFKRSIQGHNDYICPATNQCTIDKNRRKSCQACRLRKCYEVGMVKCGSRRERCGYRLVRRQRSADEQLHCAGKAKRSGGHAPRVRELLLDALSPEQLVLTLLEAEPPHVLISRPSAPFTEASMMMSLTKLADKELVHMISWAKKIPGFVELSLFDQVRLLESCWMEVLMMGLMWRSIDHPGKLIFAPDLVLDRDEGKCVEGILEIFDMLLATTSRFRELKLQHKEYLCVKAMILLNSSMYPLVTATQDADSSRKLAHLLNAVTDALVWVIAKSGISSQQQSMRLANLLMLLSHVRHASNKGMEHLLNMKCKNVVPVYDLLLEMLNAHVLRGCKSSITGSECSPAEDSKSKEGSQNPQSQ

Consider `O=c1cc(O)c(Cl)c[nH]1`, for which the Potency entry in experiment [1], in [3] and in [5] was “inactive” throughout. Besides, the outcome in [2], in experiment [4] and in experiment [6] was inactive.

Consider `Cc1oc(=O)oc1CN1CCN(c2cc3c(cc2F)c(=O)c(C(=O)O)c2n3C(C)S2)CC1` (centres undefined), for which the Potency entry in experiment [1], in [3], in [5] and in experiment [7] was “inactive” throughout. Also, the call in experiment [2], in experiment [4] and in experiment [6] was inactive.

As for `CCCCCCCCCCCCCCCC(=O)NCCO`, the result in experiment [2] and in experiment [4] was inactive. For the same compound, the Potency result in experiment [8], in [3] and in [9] was “inactive” each time.

For the compound `CN[C@@H]1[C@H](O)[C@H](NC)[C@H]2O[C@@]3(O)C(=O)C[C@@H](C)O[C@H]3O[C@@H]2[C@H]1O`, the Potency entry in experiment [1], in [3], in experiment [9] and in [7] was “inactive” in each case. The outcome in [2], in experiment [4] and in experiment [6] was inactive.

On to `O=C(c1ccc2c(c1)C(=O)OC2=O)c1ccc2c(c1)C(=O)OC2=O`, for which the Potency entry in experiment [1], in experiment [3], in experiment [5] and in experiment [7] was “inactive” throughout. Further, the outcome in [2], in experiment [4] and in [10] was inactive.

Turning to `CC(=O)c1ccc(OCC(=O)N2CCCCC2)cc1`, the Potency in experiment [1] is 13.3 µM (active). Besides, the outcome in [2], in experiment [4] and in [6] was inactive. For the same compound, the Potency entry in [3] and in experiment [9] was “inactive” each time.

In the case of `CCC(C)(CCC(C)C)C(=O)[O-].CCC(C)(CCC(C)C)C(=O)[O-].[Zn+2]` (centres undefined), the Potency result in experiment [1], in experiment [3], in experiment [9] and in experiment [7] was “inactive” each time. Further, the result in [2], in [4] and in [6] was inactive.

Consider `NC(Cc1c[nH]c2ccccc12)C(=O)O` (centres undefined), for which the Potency result in [1], in experiment [3], in experiment [9], in [5] and in experiment [7] was “inactive” throughout. Moreover, the outcome in experiment [2], in experiment [4] and in experiment [6] was inactive.

Consider `Nc1nc(=O)n([C@@H]2O[C@H](CO)[C@@H](O)[C@@H]2F)cc1I`, for which the Potency entry in [1], in experiment [3], in [9], in [5] and in experiment [7] was “inactive” each time. In addition, the call in experiment [2], in experiment [4] and in [6] was inactive.

With `CCN1CN(CC)CN(CC)C1`, the result in [2], in [4], in [10] and in experiment [6] was inactive. Also, the Potency result in experiment [8], in experiment [3], in experiment [9], in [5] and in [7] was “inactive” throughout.

Turning to `CCCCC(CC)COC(=O)c1ccccc1` (centres undefined), the outcome in experiment [2] and in [4] was inactive. The Potency result in [8], in experiment [3], in [9] and in experiment [5] was “inactive” throughout.

Take `O=C(/C=C/c1ccccc1)NCCO`: the compound was classed as inactive in [2], in experiment [4] and in experiment [10]. The Potency entry in experiment [8], in experiment [3], in [9], in experiment [5] and in [7] was “inactive” in each case.

`O=C(O)CCNC(=O)c1ccccc1`: the Potency result in [1], in experiment [3], in experiment [9] and in experiment [7] was “inactive” each time. In addition, the result in experiment [2], in experiment [4] and in experiment [6] was inactive.

For the compound `c1ccccc1`, the Potency result in experiment [1], in [3] and in [7] was “inactive” throughout. Also, the compound was classed as inactive in [2], in [4] and in experiment [6].

With `C[N+](C)(C)CC(O)CCl` (centres undefined), the Potency entry in [1], in experiment [3], in [9] and in [7] was “inactive” each time. Besides, the call in [2], in experiment [4] and in [6] was inactive.

Regarding `COC(OC)C(C)c1ccccc1` (centres undefined), the Potency entry in experiment [1], in experiment [3], in [9], in experiment [5] and in experiment [7] was “inactive” in each case. Further, the compound was called inactive in experiment [2], in experiment [4] and in [6].

On to `FC(F)(F)c1ccc(Cl)cc1Cl`, for which the Potency entry in [1], in experiment [3], in [9] and in experiment [7] was “inactive” each time. For the same compound, the compound was classed as inactive in [2], in experiment [4] and in [6].

Turning to `CCCCCC(=O)OCC`, the compound was called inactive in experiment [2], in [4], in experiment [10] and in experiment [6]. The Potency result in experiment [8], in experiment [3], in experiment [9], in experiment [5] and in [7] was “inactive” in each case.

Take `COc1cc([N+](=O)[O-])ccc1N`: the outcome in [2], in experiment [4], in experiment [10] and in experiment [6] was inactive. The results for the Potency in [3] and in experiment [7] were 54.5 µM (active) and 34.4 µM (active), respectively. Further, the Potency result in [5] is “inactive”.

In the case of `COc1cc2c3cc1Oc1cc(ccc1O)C[C@@H]1c4c(cc(OC)c(O)c4Oc4ccc(cc4)C[C@@H]3N(C)CC2)CC[N+]1(C)C`, the compound was called inactive in experiment [2], in [4] and in experiment [6]. Besides, the Potency entry in experiment [8], in [3], in experiment [9] and in experiment [7] was “inactive” throughout. For the same compound, the Potency in experiment [5] was 26.6 µM (active).

In the case of `CCOC(=O)C(=O)c1csc(NC=O)n1`, the compound was called inactive in [2], in [4] and in experiment [6]. Also, the Potency entry in experiment [8], in experiment [3], in [9], in experiment [5] and in experiment [7] was “inactive” throughout.

On to `C[C@H](CCC(=O)NCC(=O)O)[C@H]1CC[C@H]2[C@@H]3[C@H](O)C[C@@H]4C[C@H](O)CC[C@]4(C)[C@H]3C[C@H](O)[C@]12C`, for which the result in experiment [2], in [4], in [10] and in experiment [6] was inactive. Also, the Potency entry in experiment [8], in experiment [3], in experiment [9], in experiment [5] and in experiment [7] was “inactive” each time.

For `F[Si-2](F)(F)(F)(F)F`, the compound was classed as inactive in [2], in [4], in experiment [10] and in experiment [6]. Further, the Potency result in [8], in [3], in experiment [9], in experiment [5] and in experiment [7] was “inactive” each time.

With `CC(=O)OC[C@H]1O[C@@H](OC(C)=O)[C@H](OC(C)=O)[C@@H]1OC(C)=O`, the compound was called inactive in experiment [2] and in [4]. For the same compound, the Potency result in [8], in experiment [3], in experiment [9] and in experiment [7] was “inactive” in each case.

As for `OCCCCCCCl`, the result in [2], in [4] and in experiment [6] was inactive. In addition, the Potency entry in experiment [8], in [3], in experiment [5] and in experiment [7] was “inactive” each time.

`Cc1ccc(C(=O)C(=O)O)cc1C`: the result in [2], in experiment [4] and in [6] was inactive. Also, the Potency result in [8], in [3], in experiment [9] and in experiment [7] was “inactive” each time.

As for `O=C(CN1CCN(Cc2ccc3c(c2)OCO3)CC1)N1c2ccccc2Sc2ccccc21`, the outcome in experiment [2] and in experiment [4] was inactive. For the same compound, the Potency result in experiment [8], in [3], in [9] and in experiment [7] was “inactive” each time.

For `CC(C)(C)c1ccc(C=O)cc1`, the call in experiment [2], in experiment [4], in experiment [10] and in experiment [6] was inactive. Moreover, the Potency result in [8], in [3], in experiment [9], in experiment [5] and in [7] was “inactive” each time.
